# Data taken from publication PMC7862700, “An all-to-all approach to the identification of sequence-specific readers for epigenetic DNA modifications on cytosine”.
# Experiments:
# Assay in all cases: DAPPL (digital affinity profiling via proximity ligation, sequencing); 10 mM Tris-HCl pH 7.5, 50 mM NaCl, 1 mM DTT, 4% glycerol, room temperature, 30 min; GST-TFs on glutathione beads, 16-mer random dsDNA library, 0.1% formaldehyde crosslink after washing; high values mean tight binding
# Details in all cases: protein: recombinant; tags: N-terminal GST; dsDNA, one strand shown
# [1] = target: T1, FLI1 (Homo sapiens, UniProt Q01543 1-452)
# T1 sequence: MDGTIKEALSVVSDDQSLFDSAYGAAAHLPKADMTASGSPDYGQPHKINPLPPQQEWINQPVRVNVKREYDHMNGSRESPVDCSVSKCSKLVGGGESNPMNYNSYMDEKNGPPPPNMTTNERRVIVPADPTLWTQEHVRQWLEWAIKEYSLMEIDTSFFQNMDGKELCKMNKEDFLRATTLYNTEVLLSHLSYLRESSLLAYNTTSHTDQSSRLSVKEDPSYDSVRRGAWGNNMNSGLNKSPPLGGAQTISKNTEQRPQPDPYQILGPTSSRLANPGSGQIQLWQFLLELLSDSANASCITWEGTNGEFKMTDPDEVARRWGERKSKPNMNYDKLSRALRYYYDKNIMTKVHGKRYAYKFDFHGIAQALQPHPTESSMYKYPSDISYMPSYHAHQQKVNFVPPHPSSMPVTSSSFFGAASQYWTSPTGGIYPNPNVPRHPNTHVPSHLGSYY
# Procedure, shortened: (§1)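 Yeast served to express human transcription factors as GST fusions, which were then captured on glutathione beads and labelled with DNA barcodes. Pooled with a tag-only sample, they were incubated with 200 nmole of a 16-mer random double-stranded DNA library for 30 min at room temperature in Tris/NaCl/DTT/glycerol buffer, washed, crosslinked with 0.1% formaldehyde, ligated by proximity, amplified by PCR and sequenced. Dividing each hexamer's read frequency for a factor by its frequency for the tag-only sample gives the binding signal.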
# [2] = target: T2, ELK1 (Homo sapiens, UniProt P19419 1-428)
# T2 sequence: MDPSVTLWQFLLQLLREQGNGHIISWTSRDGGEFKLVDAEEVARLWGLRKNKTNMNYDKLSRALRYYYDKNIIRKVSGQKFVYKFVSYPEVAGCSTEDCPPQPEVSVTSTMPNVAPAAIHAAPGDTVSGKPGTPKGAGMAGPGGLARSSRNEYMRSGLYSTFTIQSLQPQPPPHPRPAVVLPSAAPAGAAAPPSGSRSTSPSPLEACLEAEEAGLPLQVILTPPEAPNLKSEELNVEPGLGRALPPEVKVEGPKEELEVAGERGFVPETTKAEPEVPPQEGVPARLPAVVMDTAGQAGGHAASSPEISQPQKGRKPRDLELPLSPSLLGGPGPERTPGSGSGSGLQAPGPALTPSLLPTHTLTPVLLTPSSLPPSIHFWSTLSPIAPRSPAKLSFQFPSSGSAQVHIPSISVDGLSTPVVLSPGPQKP
# Procedure, shortened: as §1
# [3] = target: T3, GABPA (Homo sapiens, UniProt Q06546 1-454)
# T3 sequence: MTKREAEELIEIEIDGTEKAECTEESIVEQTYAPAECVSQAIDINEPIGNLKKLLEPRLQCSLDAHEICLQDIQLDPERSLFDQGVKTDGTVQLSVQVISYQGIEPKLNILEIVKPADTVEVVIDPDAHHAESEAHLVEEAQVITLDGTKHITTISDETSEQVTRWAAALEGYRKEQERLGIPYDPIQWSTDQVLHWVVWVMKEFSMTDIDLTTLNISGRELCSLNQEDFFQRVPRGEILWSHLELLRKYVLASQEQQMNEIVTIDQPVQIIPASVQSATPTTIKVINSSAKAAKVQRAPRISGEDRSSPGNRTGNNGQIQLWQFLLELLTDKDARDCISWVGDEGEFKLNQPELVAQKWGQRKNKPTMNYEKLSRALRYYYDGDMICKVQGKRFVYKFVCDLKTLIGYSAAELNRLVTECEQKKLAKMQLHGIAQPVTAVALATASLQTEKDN
# Procedure, shortened: as §1
# [4] = target: T4, ERG (Homo sapiens, UniProt P11308 1-479)
# T4 sequence: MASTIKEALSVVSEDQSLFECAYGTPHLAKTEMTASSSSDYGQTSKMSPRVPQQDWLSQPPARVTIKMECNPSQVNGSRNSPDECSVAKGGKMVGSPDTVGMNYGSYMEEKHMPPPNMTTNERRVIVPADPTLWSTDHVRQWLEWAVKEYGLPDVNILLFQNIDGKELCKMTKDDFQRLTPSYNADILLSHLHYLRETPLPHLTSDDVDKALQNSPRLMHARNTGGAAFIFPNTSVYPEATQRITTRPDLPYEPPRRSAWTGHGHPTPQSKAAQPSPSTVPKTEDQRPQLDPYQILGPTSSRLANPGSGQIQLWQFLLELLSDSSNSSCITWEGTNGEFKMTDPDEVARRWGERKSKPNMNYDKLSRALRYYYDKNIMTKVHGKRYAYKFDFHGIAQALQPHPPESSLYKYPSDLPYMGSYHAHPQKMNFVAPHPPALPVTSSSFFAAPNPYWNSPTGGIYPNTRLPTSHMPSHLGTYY
# Procedure, shortened: as §1
# [5] = target: ELF1 (Homo sapiens, UniProt P32519 1-619)
# Sequence of ELF1 (P32519 whole entry): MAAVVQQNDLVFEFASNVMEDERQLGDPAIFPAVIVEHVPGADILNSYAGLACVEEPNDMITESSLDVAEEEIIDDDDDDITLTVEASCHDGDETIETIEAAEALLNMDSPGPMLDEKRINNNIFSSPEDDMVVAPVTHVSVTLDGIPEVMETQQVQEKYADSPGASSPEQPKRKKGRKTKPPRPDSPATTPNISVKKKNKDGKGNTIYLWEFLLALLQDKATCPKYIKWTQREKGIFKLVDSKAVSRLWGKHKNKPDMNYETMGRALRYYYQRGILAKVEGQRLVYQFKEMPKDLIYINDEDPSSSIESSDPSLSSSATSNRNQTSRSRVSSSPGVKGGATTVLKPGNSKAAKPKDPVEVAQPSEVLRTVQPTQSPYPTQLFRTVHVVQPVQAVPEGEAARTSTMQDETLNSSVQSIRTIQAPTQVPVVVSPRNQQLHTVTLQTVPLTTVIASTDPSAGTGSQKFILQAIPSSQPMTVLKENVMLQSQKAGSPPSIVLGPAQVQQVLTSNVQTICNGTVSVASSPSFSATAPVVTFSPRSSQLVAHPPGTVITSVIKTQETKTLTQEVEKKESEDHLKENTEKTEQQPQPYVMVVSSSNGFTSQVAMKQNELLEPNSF
# Procedure, shortened: as §1
# [6] = target: T5, EHF (Homo sapiens, UniProt Q9NZC4 1-300)
# T5 sequence: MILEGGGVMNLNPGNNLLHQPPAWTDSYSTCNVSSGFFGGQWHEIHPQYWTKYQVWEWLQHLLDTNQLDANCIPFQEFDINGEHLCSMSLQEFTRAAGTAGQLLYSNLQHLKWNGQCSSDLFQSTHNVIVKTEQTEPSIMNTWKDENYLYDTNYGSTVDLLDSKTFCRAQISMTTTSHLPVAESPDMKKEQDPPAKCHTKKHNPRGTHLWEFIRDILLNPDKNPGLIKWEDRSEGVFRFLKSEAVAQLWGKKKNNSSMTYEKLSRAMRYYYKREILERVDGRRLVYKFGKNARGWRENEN
# Procedure, shortened: as §1
# [7] = target: SPIB (Homo sapiens, UniProt Q01892 1-262)
# Sequence of SPIB (Q01892 whole entry): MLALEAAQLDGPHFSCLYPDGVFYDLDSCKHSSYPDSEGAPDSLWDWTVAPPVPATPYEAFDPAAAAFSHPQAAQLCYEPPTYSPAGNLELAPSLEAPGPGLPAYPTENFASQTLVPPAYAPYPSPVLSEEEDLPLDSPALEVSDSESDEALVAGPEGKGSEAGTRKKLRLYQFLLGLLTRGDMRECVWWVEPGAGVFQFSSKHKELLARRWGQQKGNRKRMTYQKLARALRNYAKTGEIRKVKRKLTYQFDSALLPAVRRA
# Procedure, shortened: as §1
# [8] = target: T6, ELK3 (Homo sapiens, UniProt P41970 1-407)
# T6 sequence: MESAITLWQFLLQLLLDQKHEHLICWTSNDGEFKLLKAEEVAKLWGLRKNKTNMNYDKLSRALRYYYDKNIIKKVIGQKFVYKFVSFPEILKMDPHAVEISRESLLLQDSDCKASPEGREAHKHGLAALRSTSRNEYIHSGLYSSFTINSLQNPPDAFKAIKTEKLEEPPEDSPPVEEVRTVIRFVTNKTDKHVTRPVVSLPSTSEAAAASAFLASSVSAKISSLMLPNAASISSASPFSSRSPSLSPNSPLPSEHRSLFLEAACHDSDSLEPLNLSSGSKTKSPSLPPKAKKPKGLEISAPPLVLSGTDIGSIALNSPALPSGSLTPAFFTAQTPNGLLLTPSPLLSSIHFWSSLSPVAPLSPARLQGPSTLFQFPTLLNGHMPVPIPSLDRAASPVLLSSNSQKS
# Procedure, shortened: as §1
# [9] = target: ELF4 (Homo sapiens, UniProt Q99607 1-663)
# Sequence of ELF4 (Q99607 whole entry): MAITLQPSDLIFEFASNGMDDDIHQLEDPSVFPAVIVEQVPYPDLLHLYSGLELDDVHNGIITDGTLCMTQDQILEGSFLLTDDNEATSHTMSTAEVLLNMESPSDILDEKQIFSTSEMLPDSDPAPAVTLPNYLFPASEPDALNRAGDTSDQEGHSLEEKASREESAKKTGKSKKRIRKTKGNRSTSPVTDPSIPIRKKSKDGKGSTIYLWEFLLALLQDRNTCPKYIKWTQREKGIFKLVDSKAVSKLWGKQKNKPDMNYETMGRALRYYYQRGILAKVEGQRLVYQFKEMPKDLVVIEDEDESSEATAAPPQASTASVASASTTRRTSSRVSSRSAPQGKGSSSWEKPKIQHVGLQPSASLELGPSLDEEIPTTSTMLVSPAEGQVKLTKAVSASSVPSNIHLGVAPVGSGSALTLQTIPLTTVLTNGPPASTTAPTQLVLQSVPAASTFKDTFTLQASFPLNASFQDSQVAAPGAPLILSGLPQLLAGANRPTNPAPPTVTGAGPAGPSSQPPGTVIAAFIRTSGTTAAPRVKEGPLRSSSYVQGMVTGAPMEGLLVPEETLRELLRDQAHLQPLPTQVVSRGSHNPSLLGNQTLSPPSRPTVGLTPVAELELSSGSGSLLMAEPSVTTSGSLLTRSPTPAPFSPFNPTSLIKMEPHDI
# Procedure, shortened: as §1
# [10] = target: T7, ELK4 (Homo sapiens, UniProt P28324-2 1-405)
# T7 sequence: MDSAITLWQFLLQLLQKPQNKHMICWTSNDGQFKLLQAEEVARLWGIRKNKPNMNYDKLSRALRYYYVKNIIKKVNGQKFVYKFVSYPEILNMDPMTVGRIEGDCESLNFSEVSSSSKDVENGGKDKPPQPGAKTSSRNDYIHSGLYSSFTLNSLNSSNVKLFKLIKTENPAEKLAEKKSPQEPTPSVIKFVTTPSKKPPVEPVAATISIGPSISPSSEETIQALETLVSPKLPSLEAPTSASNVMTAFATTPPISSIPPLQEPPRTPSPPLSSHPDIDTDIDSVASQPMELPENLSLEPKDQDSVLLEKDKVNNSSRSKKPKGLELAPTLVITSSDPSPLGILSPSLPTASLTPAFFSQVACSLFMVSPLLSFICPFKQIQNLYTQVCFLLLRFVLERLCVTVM
# Procedure, shortened: as §1
# [11] = target: T8, ELF3 (Homo sapiens, UniProt P78545 1-371)
# T8 sequence: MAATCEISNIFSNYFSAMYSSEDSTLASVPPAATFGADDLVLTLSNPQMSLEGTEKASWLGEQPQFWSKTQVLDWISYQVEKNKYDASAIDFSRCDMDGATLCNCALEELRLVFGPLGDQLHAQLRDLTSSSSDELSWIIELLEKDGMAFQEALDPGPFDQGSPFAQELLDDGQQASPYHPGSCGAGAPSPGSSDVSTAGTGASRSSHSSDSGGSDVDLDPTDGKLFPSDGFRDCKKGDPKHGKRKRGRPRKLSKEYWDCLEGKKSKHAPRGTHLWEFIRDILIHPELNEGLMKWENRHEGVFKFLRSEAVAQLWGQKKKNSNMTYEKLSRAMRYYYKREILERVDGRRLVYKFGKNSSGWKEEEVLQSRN
# Procedure, shortened: as §1
# [12] = target: ETV1 (Homo sapiens, UniProt P50549 1-477)
# Sequence of ETV1 (P50549 whole entry): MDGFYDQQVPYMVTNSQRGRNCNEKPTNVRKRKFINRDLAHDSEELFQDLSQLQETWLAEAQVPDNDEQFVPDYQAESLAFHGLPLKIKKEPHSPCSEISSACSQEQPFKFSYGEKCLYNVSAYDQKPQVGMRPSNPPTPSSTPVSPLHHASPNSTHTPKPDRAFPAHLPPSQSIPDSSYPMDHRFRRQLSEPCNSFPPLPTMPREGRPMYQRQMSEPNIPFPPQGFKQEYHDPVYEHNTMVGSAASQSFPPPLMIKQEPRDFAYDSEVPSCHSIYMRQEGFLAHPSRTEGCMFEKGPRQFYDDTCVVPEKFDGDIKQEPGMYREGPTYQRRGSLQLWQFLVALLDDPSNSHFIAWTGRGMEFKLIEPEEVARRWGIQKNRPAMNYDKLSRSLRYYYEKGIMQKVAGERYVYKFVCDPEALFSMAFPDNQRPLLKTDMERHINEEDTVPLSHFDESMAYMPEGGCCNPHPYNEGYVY
# Procedure, shortened: as §1
# [13] = target: T9, ERF (Homo sapiens, UniProt P50548 1-548)
# T9 sequence: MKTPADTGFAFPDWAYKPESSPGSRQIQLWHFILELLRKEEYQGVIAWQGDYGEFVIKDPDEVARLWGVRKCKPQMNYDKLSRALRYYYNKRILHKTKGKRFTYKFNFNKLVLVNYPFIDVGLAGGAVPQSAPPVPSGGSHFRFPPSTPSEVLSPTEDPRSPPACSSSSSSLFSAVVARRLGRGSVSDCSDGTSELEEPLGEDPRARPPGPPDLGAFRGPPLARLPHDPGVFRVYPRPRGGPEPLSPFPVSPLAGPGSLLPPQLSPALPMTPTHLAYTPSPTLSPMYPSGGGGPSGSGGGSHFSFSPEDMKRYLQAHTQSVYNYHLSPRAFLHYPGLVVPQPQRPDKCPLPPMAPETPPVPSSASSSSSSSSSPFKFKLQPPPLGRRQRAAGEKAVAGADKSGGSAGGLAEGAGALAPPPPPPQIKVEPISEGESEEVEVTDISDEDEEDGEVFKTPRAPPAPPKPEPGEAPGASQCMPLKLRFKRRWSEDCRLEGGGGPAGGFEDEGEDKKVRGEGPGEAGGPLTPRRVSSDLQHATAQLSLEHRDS
# Procedure, shortened: as §1
# [14] = target: T10, ETV3L (Homo sapiens, UniProt Q6ZN32 1-361)
# T10 sequence: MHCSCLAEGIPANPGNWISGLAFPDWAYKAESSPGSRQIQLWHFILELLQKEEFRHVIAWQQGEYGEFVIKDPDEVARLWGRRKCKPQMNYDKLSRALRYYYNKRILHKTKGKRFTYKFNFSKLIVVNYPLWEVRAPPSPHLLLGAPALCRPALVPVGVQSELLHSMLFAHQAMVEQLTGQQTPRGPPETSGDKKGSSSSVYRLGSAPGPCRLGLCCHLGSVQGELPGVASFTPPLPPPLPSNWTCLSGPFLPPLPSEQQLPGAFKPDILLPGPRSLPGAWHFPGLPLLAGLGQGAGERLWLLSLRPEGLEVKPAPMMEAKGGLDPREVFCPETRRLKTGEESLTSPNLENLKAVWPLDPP
# Procedure, shortened: as §1
# [15] = target: T11, ETS2 (Homo sapiens, UniProt P15036 1-469)
# T11 sequence: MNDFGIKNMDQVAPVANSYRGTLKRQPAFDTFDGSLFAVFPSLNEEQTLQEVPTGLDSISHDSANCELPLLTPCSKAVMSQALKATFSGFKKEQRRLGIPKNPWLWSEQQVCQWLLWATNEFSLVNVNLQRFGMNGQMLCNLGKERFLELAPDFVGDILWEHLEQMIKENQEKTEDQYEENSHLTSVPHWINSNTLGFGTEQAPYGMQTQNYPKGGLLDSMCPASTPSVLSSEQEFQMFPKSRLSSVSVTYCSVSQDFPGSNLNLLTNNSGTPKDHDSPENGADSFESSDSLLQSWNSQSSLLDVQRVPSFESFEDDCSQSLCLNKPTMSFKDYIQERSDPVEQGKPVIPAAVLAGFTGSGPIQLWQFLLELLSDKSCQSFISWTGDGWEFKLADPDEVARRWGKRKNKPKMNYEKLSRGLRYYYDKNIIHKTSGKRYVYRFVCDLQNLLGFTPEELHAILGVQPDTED
# Procedure, shortened: as §1
# [16] = target: T12, ETV3 (Homo sapiens, UniProt P41162-2 1-143)
# T12 sequence: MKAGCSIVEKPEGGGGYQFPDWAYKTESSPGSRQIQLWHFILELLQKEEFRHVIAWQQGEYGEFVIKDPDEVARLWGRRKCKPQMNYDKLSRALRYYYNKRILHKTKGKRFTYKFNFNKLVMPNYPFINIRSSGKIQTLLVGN
# Procedure, shortened: as §1
# [17] = target: ETV6 (Homo sapiens, UniProt P41212 1-452)
# Sequence of ETV6 (P41212 whole entry): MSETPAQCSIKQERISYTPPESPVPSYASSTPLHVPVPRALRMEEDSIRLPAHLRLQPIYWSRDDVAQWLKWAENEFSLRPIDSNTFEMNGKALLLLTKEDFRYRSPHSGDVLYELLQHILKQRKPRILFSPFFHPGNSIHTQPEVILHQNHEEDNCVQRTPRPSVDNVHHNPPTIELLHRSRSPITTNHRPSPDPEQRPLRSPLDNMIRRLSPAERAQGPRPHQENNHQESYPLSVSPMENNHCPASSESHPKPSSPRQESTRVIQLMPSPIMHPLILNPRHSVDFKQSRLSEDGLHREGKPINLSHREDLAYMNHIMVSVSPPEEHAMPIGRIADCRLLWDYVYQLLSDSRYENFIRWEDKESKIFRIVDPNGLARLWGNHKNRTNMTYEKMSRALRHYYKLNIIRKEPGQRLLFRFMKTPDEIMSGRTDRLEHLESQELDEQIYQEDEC
# Procedure, shortened: as §1
sequence,measurement,setting,value
GATCCA,binding signal,[1],"1.01 fold enrichment (6-mer frequency, TF over GST control)"
same,binding signal,[2],"1.08 fold enrichment (6-mer frequency, TF over GST control)"
same,binding signal,[3],"1.16 fold enrichment (6-mer frequency, TF over GST control)"
same,binding signal,[4],"1.03 fold enrichment (6-mer frequency, TF over GST control)"
same,binding signal,[5],"1.04 fold enrichment (6-mer frequency, TF over GST control)"
same,binding signal,[6],"1.07 fold enrichment (6-mer frequency, TF over GST control)"
same,binding signal,[7],"1.08 fold enrichment (6-mer frequency, TF over GST control)"
same,binding signal,[8],"1.02 fold enrichment (6-mer frequency, TF over GST control)"
same,binding signal,[9],"1.05 fold enrichment (6-mer frequency, TF over GST control)"
same,binding signal,[10],"1.03 fold enrichment (6-mer frequency, TF over GST control)"
same,binding signal,[11],"1.15 fold enrichment (6-mer frequency, TF over GST control)"
same,binding signal,[12],"1.07 fold enrichment (6-mer frequency, TF over GST control)"
same,binding signal,[13],"1.03 fold enrichment (6-mer frequency, TF over GST control)"
same,binding signal,[14],"1.06 fold enrichment (6-mer frequency, TF over GST control)"
same,binding signal,[15],"1.09 fold enrichment (6-mer frequency, TF over GST control)"
same,binding signal,[16],"1.05 fold enrichment (6-mer frequency, TF over GST control)"
same,binding signal,[17],"1.05 fold enrichment (6-mer frequency, TF over GST control)"
